FBW7 act: FBW7 E3 ligase activators, primary screen, biochemical, AlphaScreen, human; 650,000 compounds, 0.13% hits; AlphaScreen FBW7–phospho-cyclin E peptide binding, activator screen; normalized activity (activation), % at 26.1 µM; AID 1259310, 2017; in the data active means normalized activity above about 1.9%;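 further: purified mutant Fbw7 with reduced substrate affinity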
GPR151 activ: activators of human GPR151, primary screen, cell-based, PathHunter beta-arrestin, luminescence; activation, % at 11.2 µM; G-protein coupled receptor 151 (Homo sapiens), Q8TDV0; PathHunter beta-arrestin GPR151 cells; AID 1508602, 2020; 650,000 compounds, 1% hits; in the data active means activation above about 4.9%;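 further: 0% = median of compound wells and 100% = cells with positive control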
Target sequence (Q8TDV0 whole entry, looked up): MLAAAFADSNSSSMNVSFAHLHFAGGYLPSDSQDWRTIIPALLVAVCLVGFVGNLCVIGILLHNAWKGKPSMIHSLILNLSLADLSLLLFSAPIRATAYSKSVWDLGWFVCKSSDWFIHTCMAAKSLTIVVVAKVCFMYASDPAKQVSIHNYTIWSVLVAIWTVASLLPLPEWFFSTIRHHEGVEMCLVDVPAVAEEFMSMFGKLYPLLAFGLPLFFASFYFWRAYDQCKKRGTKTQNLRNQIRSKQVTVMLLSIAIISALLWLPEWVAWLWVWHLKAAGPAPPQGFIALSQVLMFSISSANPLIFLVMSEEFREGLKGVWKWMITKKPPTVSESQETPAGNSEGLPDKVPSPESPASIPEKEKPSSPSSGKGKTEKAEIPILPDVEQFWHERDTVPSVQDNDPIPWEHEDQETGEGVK
MITF primary: MITF inhibitors, primary screen, biochemical, AlphaScreen, human. AID 1259374, 2018. Microphthalmia-associated transcription factor (Homo sapiens), O75030. inhibition, % at 2.6 µM. AlphaScreen MITF homodimerization, bead proximity signal. 650,000 compounds, 0.91% hits; in the data active means inhibition above about 50%;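 further: 0% = vehicle wells with protein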
TEAD-YAP block: TEAD-YAP interaction inhibition, primary screen, TEAD-YAP interaction inhibitor project, luminescence, HEK-TIYL cells. TEAD-Gal4/YAP UAS-luciferase luminescence. inhibition, % at 9.12 µM. 640,000 compounds, 1.4% hits; in the data active means inhibition above about 32%;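 further: 0% = median of test compound wells and 100% = reference inhibitor wells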
* marks the source's active call; other numbers are inactive results; . = no result given; ! = not confirmed by another sample. An excerpt weighted towards active compounds, which were near 3.5% of everything screened.

SMILES	FBW7 act	GPR151 activ	MITF primary	TEAD-YAP block
CC(=O)c1c(C)[nH]c(C(=O)COC(=O)c2c(C)nn(-c3ccccc3)c2C)c1C	0.2	2.6	22.4	49.2*
Cc1ccn2cc(-c3ccc(Cl)cc3)nc2c1	0.9	-9.0	18.2	78.4*
CCCNc1nc(Nc2ccc(-n3ccnc3)cc2)nc2c1ncn2-c1ccsc1	-0.2	-1.3	-7.6	50.9*
CC1CCCN(c2csc3ccccc3c2=O)C1 (stereo unspecified)	1.9*	1.2	18.2	-2.4
C=CCOc1ccc(/C=C2\NC(=S)N(c3ccc(OC)cc3)C2=O)cc1	0.0	4.3	-5.8	-1.5
Cc1ccc(Cl)c(OCC(=O)N2CCCCCC2)c1	0.1	1.9	16.1	-22.2
N#Cc1nc(N2CCCC2)nc(N2CCCC2)n1	-0.1	0.2	4.4	37.4*
C/C(=N\NC(=O)c1cc(-c2ccc(CC(C)C)cc2)n[nH]1)c1ccncc1	0.0	-0.8	0.4	67.2*
O=C(O[C@@H]1Cc2c(O)cc(O)cc2O[C@@H]1c1cc(=O)c(O)c2c(O)c(O)cc([C@H]3Oc4cc(O)cc(O)c4C[C@H]3O)c2c1)c1cc(O)c(O)c(O)c1	-0.5	4.1	105.5*	0.5
C/C(=N\NC(=O)COc1ccccc1-c1ccccc1)c1ccc(O)cc1O	0.0	1.9	-30.6	58.5*
COc1ccc(-n2c(SCC(=O)Nc3ccc([N+](=O)[O-])cc3Cl)nc3[nH]ncc3c2=O)cc1	0.0	0.4	5.0	32.5*
Cn1c(=O)[nH]c(=O)c2c1nc(NCc1ccccc1)n2Cc1cccc2ccccc12	0.1	-0.7	4.3	9.0
COc1ccc(S(=O)(=O)NCc2csc(-c3ccccc3)n2)cc1	-0.1	-0.5	10.4	-2.6
Cc1ccc(/C=N/NC(=O)c2n[nH]c3c2CCCC3)cc1	-0.1	-0.6	10.5	18.4
CCOc1ccc(C2C(C(=O)OC)=C(C)NC3=C2C(=O)CC(c2ccc(OC)c(OC)c2)C3)cc1 (stereo unspecified)	-0.1	0.5	-0.2	-11.1
COc1ccc(/C=C(/C#N)c2cccc(F)c2)c(OC)c1	-0.2	-0.9	-2.9	42.5*
O=C(NN=C1CCCCC1)c1n[nH]c2c1CCC2	0.3	-0.6	17.8	56.6*
O=C(CNC1CCCC1)Nc1ccc(C(=O)N2CCCCC2)cc1	0.0	-0.5	45.6	1.7
COc1cc2c(cc1OC)[C@@H]1C(=O)c3ccc4c(c3O[C@@H]1CO2)C=CC(C)(C)O4	-0.1	1.5	-3.6	68.9*
OCC1CCCN1c1nc(Nc2ccc3c(c2)OCO3)c2ncn(-c3ccsc3)c2n1 (stereo unspecified)	-0.1	-1.6	22.1	34.3*
CC(C)N1CCNC(=O)C1CC(=O)NCc1ccc(C(F)(F)F)cc1F (stereo unspecified)	-0.1	0.3	4.8	15.2
COc1ccc(C(=O)C(C)Sc2nc(C)cc(=O)[nH]2)cc1 (stereo unspecified)	0.6	-2.0	-10.5	-2.5
COc1ccc(CN2CC(C(=O)NCC3CCCO3)CC2=O)cc1 (stereo unspecified)	1.3	0.6	-4.4	-1.1
COc1cc(NC(=O)c2cccc(N3CCN(Cc4ccc5c(c4)OCO5)CC3)n2)cc(OC)c1OC	0.0	2.0	5.3	36.6*
CCCC(=O)NCC(c1ccco1)S(=O)(=O)c1ccc(Cl)cc1 (stereo unspecified)	0.1	0.5	11.4	2.1
SMILES	FBW7 act	GPR151 activ	MITF primary	TEAD-YAP block
Cc1ccoc1C(=O)NCC1Cc2cc(-c3ccc(S(C)(=O)=O)cc3)ccc2O1 (stereo unspecified)	0.6	0.8	15.3	38.8*
Cc1ccc(S(=O)(=O)N2CCOCC2)cc1C(=O)OCC(=O)c1ccc(F)cc1	0.3	-0.1	2.1	-4.8
CSc1nc2nc(N)nc(N)c2s1	0.0	0.5	16.4	0.2
COc1ccc(NC(=O)C2(C)CC3c4ccccc4C2c2ccccc23)cc1 (stereo unspecified)	1.9*	1.5	7.9	-0.5
Cc1ccc(C2=CC(c3ccc(F)c(Br)c3)n3c(nc4ccccc43)N2)cc1 (stereo unspecified)	-0.1	-7.2	0.1	51.8*
COc1cc(-c2cncc(-c3ccccc3N(C)C)n2)cc(OC)c1OC	0.0	0.0	-7.8	-2.8
COc1ccc(OCCOCCOc2ccccc2C=O)cc1	0.4	-1.2	-7.1	45.5*
Cc1cc(NNC(=O)c2ccccc2Cl)c2cccc(C)c2n1	-0.2	0.3	-11.2	40.0*
CC(C)CNC(=O)c1nonc1N	0.0	-0.5	-3.5	-5.0
COc1cccc(-c2nc(-c3ccccc3)no2)c1	0.6	-2.5	3.2	-66.5
O=C(N/N=C/c1cccnc1)c1ccccc1OCc1ccccc1	-0.1	0.4	-1.8	-1.5
O=C(Cn1c2c(c3ccccc31)CCC2)NC1=NCCS1	-0.4	-0.1	10.1	77.4*
O=c1[nH]cccc1-c1nc2ccc(Cl)cc2s1	-0.1	-2.3	-3.6	78.2*
Cc1ccc(C(=O)Nc2nc3ccc(S(C)(=O)=O)cc3s2)cc1	-0.3	0.5	-10.0	-45.5
Cc1ccc(CNC(=O)CNC(=S)N(Cc2ccccc2)Cc2cccs2)cc1	2.0*	0.1	8.7	7.0
CCOc1ccc2[nH]c(=O)c(CN(CCOC)C(=O)Nc3ccc(F)cc3)cc2c1	0.1	1.2	0.6	37.0*
CCC1=NN2C(=N)/C(=C/c3cccc(OCCOc4ccccc4C)c3)C(=O)N=C2S1	0.0	0.0	13.8	-53.2
COc1ccc(C(Nc2cc(C)ccn2)c2ccc3ccc(C)nc3c2O)cc1OC (stereo unspecified)	0.2	-0.5	19.9	27.9
NC(=O)c1c(Cl)nc(Cl)c([N+](=O)[O-])c1Cl	-0.1	-1.0	5.2	98.2*
Cc1oc2cc(OCC(=O)O)ccc2c(=O)c1-c1ccc(Br)cc1	-0.1	0.7	-3.3	-1.7
Cc1ccc(C(=O)Nc2ccc(O)cc2C(=O)O)cc1[N+](=O)[O-]	-1.3	-5.8	79.9*	12.6
CC(C)(C)OC(=O)N1CCN(c2cc(-c3ccc(Oc4ccccc4)cc3)[nH]n2)CC1	.	-0.1	.	.
Cc1ccc(C(=O)C2C(c3cccs3)C(C#N)(C#N)C3C=Cc4ccccc4N23)cc1 (stereo unspecified)	-0.2	1.0	-16.9	43.4*
Nc1cccc(-c2nc(Nc3ccccc3)c3ncn(-c4ccsc4)c3n2)c1	0.0	-0.1	1.1	49.4*
C=CCN(CC=C)S(=O)(=O)c1ccc(NC(=O)C2CCCCC2C(=O)O)cc1 (stereo unspecified)	0.0	1.1	14.6	13.6

Bioassay records as filed in PubChem BioAssay.
